Screening results: PubChem, National Center for Advancing Translational Sciences (NCATS)
p53null 32C kill = qHTS Screen for Compounds that Selectively Target Cancer Cells with p53 Mutations: Cytotoxicity of p53 Null Cells at the Permissive Temperature; H1299-neo p53 null cells, ATP luminescence, 24 h, 32C; Potency, µM (top dose mostly 46.1 µM), without a hit: at the highest dose activity change, negative = cytotoxicity, most hits filed as cytotoxic; 55,000 compounds, 0.62% hits;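 also: potency is read from the fitted curve at half-maximal effect; 0% = DMSO only and -100% = full killing by 100 µM tamoxifen; nearly all actives have a fitted effect of over 55% in size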
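H1299-neo (p53-null) cells, 600/well, were pre-incubated overnight at 37C, then exposed to compounds at up to 46 uM for 24 hr at 32C. Viability was measured as ATP content by luminescence, and AC50 values came from Hill fits.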
GPR32 ag = qHTS for Agonists of Human Resolvin D1 Receptor DRV1; Probable G-protein coupled receptor 32 (Homo sapiens), O75388; activation, % at 76.9 µM; 48,000 compounds, 2.5% hits; CHO-K1 GPR32 beta-arrestin PathHunter luminescence, 90 min; zero percent set by DMSO-only wells;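 active = activation of at least 60% and not above a set upper limit, about 1 call in 100 departs from these limits; inconclusive = activation of 40% to 60%, or above that upper limit; inactive = activation under 40%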; also: 0% is about no effect
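Using DMSO wells as EC0, agonist-induced signal was taken as chemiluminescence from beta-Gal reconstituted upon beta-arrestin recruitment to GPR32 in CHO-K1 cells after 90 min compound treatment.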
p53null 39C tox = qHTS Screen for Compounds that Selectively Target Cancer Cells with p53 Mutations: Cytotoxicity of p53 Null Cells at the Nonpermissive Temperature. H1299 p53-null (neo) cells, 39C, ATPlite viability, 24 h. Potency, µM (highest dose often 46.1 µM), without a hit: at the highest dose activity, negative = cell killing, most hits filed as cytotoxic. 55,000 compounds, 0.97% hits. AID 904, 2007;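 also: potency is read from the fitted curve at half-maximal effect; 0% = DMSO only and -100% = full killing by 100 µM tamoxifen; nearly all actives have a fitted effect of over 50% in size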
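Luminescent ATP signal reported cell survival after H1299 lines (neo, p53 null; or p53 A138V) received up to 46 uM compound and 24 hr incubation at 39C.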
FH mod = Identification of activators of human fumarate hydratase by quantitative high-throughput screening; 54,000 compounds, 0.22% hits; AID 1347055, 2019; Potency, µM (doses to about 79.9 µM), without a hit: at the highest dose activity change, negative = inhibition, hits mostly inhibitors; FH coupled MDH/diaphorase resazurin fluorescence, 15 min; also: potency is read from the fitted curve at half-maximal effect; % is scaled to controls: 0 for no effect and ±100 for the full control effect; the screen sought activators but most active calls are inhibition curves; nearly all actives have a fitted effect of over 45% in size
Target sequence (P07954 whole entry, looked up): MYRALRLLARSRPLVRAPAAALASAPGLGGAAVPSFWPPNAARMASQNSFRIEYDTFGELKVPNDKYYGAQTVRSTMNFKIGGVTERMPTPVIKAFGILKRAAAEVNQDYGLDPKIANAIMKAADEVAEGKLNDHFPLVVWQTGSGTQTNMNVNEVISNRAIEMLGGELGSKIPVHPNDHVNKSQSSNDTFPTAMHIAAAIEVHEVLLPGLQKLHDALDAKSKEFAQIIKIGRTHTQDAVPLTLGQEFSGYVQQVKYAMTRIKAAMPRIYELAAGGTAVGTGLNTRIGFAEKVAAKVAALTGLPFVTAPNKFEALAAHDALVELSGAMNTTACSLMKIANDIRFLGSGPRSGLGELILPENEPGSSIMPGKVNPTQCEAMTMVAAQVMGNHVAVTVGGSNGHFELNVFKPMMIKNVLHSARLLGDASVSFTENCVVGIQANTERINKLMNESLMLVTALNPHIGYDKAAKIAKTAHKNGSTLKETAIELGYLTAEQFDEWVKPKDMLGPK
An asterisk follows results filed as active; ? = inconclusive; · = not tested or not shown; [ ] = another dose, or the depositor's remark. Shown are actives, neighbours in structure and some others; about 2.9% of the full set was active somewhere. Unless noted, calls follow the shape of the dose curve; as a rule, active = well fitted curve in the direction sought with a large enough effect; inconclusive = small, poorly fitted or top-dose-only effect, or another doubt; inactive = no such curve, though single readings can be large; an effect the other way counts as inactive or inconclusive.

SMILES | p53null 32C kill | GPR32 ag | p53null 39C tox | FH mod
CCOC(=O)c1cccc(NC(=O)CSc2nc3cc4ccccc4cc3[nH]2)c1 | -16% | 114* | ? | -6%
O=C(Cc1ccc(Cl)cc1)Nc1ccc2nn(-c3ccccc3)nc2c1 | -3% | 85* | -3% | -3%
C#C[C@]1(O)CC[C@H]2[C@H]3CCc4cc(OC)ccc4[C@H]3CC[C@@]21C | · | · | · | -1%[53.3 µM]
Cc1ccc(CNC(=O)C(C)n2nc(C)c3sc4ccccc4c3c2=O)cc1 (stereo unspecified) | -19% | -24 | ? | -11%
O=C(CCCCc1ccc2ccccc2c1)C(F)(F)F | · | · | · | -2%[162 µM]
C=C1C(=C/C=C2\CCC[C@]3(C)[C@@H]([C@H](C)/C=C/[C@@H](O)C4CC4)CC[C@@H]23)C[C@@H](O)C[C@@H]1O | · | 107* | · | -19%[53.3 µM]
CCC(CC)C(=O)OC12C(OC(=O)C(C)C)C(C)C3(O)C(C=C(CO)CC4(O)C(=O)C(C)=CC43)C1C2(C)C (stereo unspecified) | · | · | · | -6%[53.3 µM]
CC(C)Oc1ccc(C(=O)Nc2c(C(=O)Nc3cccc(F)c3)oc3ccccc23)cc1 | ? | -5 | ? | -4%
CCC(C)Cn1c(/C=C/c2ccccc2)nc2ccccc21 (stereo unspecified) | ? | ? | 10µM* | -15%
COc1cc(OC)cc(N(CCNC(C)C)c2ccc3ncc(-c4cnn(C)c4)nc3c2)c1 | · | · | · | -2%
CCCCCn1c(=O)[nH]c2cc(C(=O)N3CCN(c4cc(Cl)ccc4C)CC3)ccc2c1=O | -15% | 4 | -19% | -5%
N=c1n(CCN2CCCCC2)c2ccccc2n1CC(O)COc1ccccc1 (stereo unspecified) | 3% | 65* | -7% | -25%
O=C(Nc1ccc(NC(=O)c2ccco2)nc1)c1cccnc1 | 13µM* | · | ? | ·
COc1cc(OC)c(NS(=O)(=O)c2c(C)nc3sc(C)cn3c2=O)cc1Cl | -6% | 15 | 20µM* | -5%
Cc1cc(Nc2cccc(C(F)(F)F)c2)nc2ccc(NC(=O)c3cncc(Br)c3)cc12 | -3% | -23 | -20% | 32µM*
CCCN1CCCc2cc(CN(CCCN3CCOCC3)C(=O)Nc3ccc(CC)cc3)ccc21 | -2% | 61* | 23% | -11%
CCn1nnc2cc(C(=O)Nc3cccc(Cl)c3)ccc21 | -11% | -7 | -4% | -9%
Cc1cccc(C(=O)Nc2cccc(C(=O)OCc3cc(=O)n4nc(C(C)C)sc4n3)c2)c1 | 0% | -6 | -6% | 3%
Cc1ccc(CNc2oc(-c3ccc(COc4ccc(C)cc4)o3)nc2C#N)cc1 | 11% | -25 | 14% | ?
CCOC(=O)c1ccc(NC(=O)c2nsc3ccccc23)cc1 | 7.9µM* | -28 | 10µM* | -27%
COc1ccc(OC)c(-c2cc(C(=O)Nc3cnn(Cc4ccc(Cl)cc4Cl)c3)no2)c1 | ? | 91* | 10µM* | ·
O=C(Nc1cccc2c(=O)cc(-c3nn[nH]n3)oc12)c1ccc(OCCCCc2ccccc2)cc1 | · | 94* | · | ?
CC(C)n1cnc2c(-c3cnc(N)nc3)nc(N3CCOCC3)nc21 | · | · | · | 1%[53.3 µM]
CN(CCO)C1CCN(c2ccc(Nc3ncc4c5ccnc(F)c5n(C5CCCC5)c4n3)nc2)CC1 | · | · | · | 0%[53.3 µM]
COc1ccc2c(c1)[C@@H]1C[C@]1(C(=O)N1[C@@H]3CC[C@H]1CN(C)C3)Cn1c-2c(C2CCCCC2)c2ccc(C(=O)NS(=O)(=O)N(C)C)cc21 | · | · | · | -25%
SMILES | p53null 32C kill | GPR32 ag | p53null 39C tox | FH mod
C[C@H](Nc1ncnc2nc[nH]c12)c1cc2ccc(F)cc2nc1-c1ccccn1 | · | · | · | 4%
O=C(O)c1ccc(NC(=O)c2cc3ccccc3o2)cc1 | 13µM* | 2 | ? | -21%
CC(C)CN(C[C@@H](O)[C@H](Cc1ccccc1)NC(=O)O[C@@H]1CO[C@H]2OCC[C@H]21)S(=O)(=O)c1ccc(N)cc1 | · | · | · | 4%
Cc1cc(Nc2cccc(Cl)c2)nc2ccc(NC(=O)c3cncc(Br)c3)cc12 | -18% | -26 | 20µM* | -25%
C=C(CCC1=C(C)[C@H]2[C@H](CC3[C@@H]4CC=C5C[C@@H](O)C[C@@H](O)[C@]5(C)C4[C@H](O)C[C@@]32C)O1)CO[C@@H]1O[C@H](CO)[C@@H](O)[C@H](O)[C@H]1O (stereo partly specified) | · | · | · | 6%[20.6 µM]
Oc1ccc(O)cc1 | · | 2 | · | 3.5µM*
CCCc1oc2ccc(NS(=O)(=O)c3ccc(OCC)cc3)cc2c1C(=O)OCC | 39% | -32 | 18µM* | ?
CC(C)Cn1c(/C=C/c2ccc(F)cc2)nc2ccccc21 | 11µM* | -41 | 7.9µM* | -16%
O=C(NCc1cccnc1)C(=O)NCC(c1cccnc1)N1CCN(c2ccc(F)cc2)CC1 (stereo unspecified) | 26% | 5 | -3% | -15%
CS(=O)(=O)Nc1ccc2oc3c(OC(F)F)ccc(C(=O)Nc4c(Cl)cncc4Cl)c3c2c1 | · | · | · | -4%
CC(=O)Nc1ccc(NC(=O)c2nc(S(=O)(=O)Cc3ccc(F)cc3)ncc2Cl)cc1 | -11% | -20 | -28% | -5%
Clc1cccc(-c2noc3ncnc(NC4CCCCC4)c23)c1 | -3% | 91* | -11% | -4%
COc1ccc(N2CCN(c3ncnc4c3cnn4C)CC2)cc1 | 5% | 10 | 2% | ?
COC(=O)c1ccc2c(=O)n(CCCCCC(=O)N3CCN(c4cc(Cl)ccc4C)CC3)c(=O)[nH]c2c1 | 20µM* | 6 | -6% | -20%
COc1ccc(CCNc2ncnc3onc(C)c23)c(OC)c1 | -5% | 75* | -27% | -12%
Cc1ccc(NC(=O)c2c(NC(=O)C(F)(F)F)sc3c2CCCCC3)cc1 | ? | 62* | ? | ?
CCOc1cc(CNC(=O)Cn2c(-c3cccs3)cc3cc(F)ccc32)ccc1OC | -7% | -8 | -10% | 0%
CCCCCn1c(=O)[nH]c2cc(C(=O)N3CCN(c4cccc(C)c4)C(C)C3)ccc2c1=O (stereo unspecified) | -5% | 104* | -8% | -8%
COc1cc(/C=C/c2nc(C#N)c(N3CCC(C)CC3)o2)cc(OC)c1OC | -3% | -25 | -9% | -26%
C#C[C@]1(O)CC[C@@H]2[C@@H]3CCC4=CC(=O)CC[C@@H]4[C@H]3CC[C@@]21CC | · | · | · | -1%[53.3 µM]
Cn1ncnc1[C@H]1c2n[nH]c(=O)c3cc(F)cc(c23)N[C@@H]1c1ccc(F)cc1 | · | · | · | 2%[53.3 µM]
Cc1ccc(O)c(NC(=O)c2cc(-c3ccc4c(c3)OCO4)on2)c1 | ? | -7 | ? | ·
COc1cc(OC)cc(C(=O)Nc2ccc3nc4c(c(Nc5ccc(OC)c(OC)c5)c3c2)CCCC4)c1 | ? | 85* | ? | -19%
Cc1[nH]cnc1C1CCN(c2nc3cccc4c3n2CCC4=O)CC1 | · | · | · | -1%
CCC(NC(=O)CC(NC(=O)C(CO)NC(=O)C(CC)NC(=O)c1ccc[nH]1)c1ccccc1)C(=O)O (stereo unspecified) | · | · | · | 6%[20.6 µM]
CC(C)C[C@@H](C(=O)N[C@@H](Cc1ccc(OCc2ccccc2)cc1)C(=O)NC(C)(C)C)N(C)Cc1ccc(C(C)(C)C)cc1 | · | · | · | 1%
